Activity calls are given as the source filed them.
Legend:
[1] = compound effects on lung adenocarcinoma cell viability – A549, calcein-AM fluorescence, 48 h, basal, profiling panel (AID 1162); settings: higher = more signal
[2] = compound effects on differentiated 3T3-L1 adipocyte viability – cell-based, 3T3-L1 adipocytes, calcein-AM fluorescence, 48 h, basal, profiling panel (AID 1163); settings: 3T3-L1 adipocytes viability, higher = more signal
[3] = compound effects on hepatocellular carcinoma cell viability – HepG2, calcein-AM fluorescence, 48 h, basal, profiling panel (AID 1164); settings: higher = more signal
[4] = compound effects on multiple myeloma cell viability – MM1S, calcein-AM fluorescence, 48 h, basal, profiling panel (AID 1165); settings: higher = more signal;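 note: viability of MM1S multiple myeloma cells under basal unstimulated conditions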
[5] = calcein-AM signal in unstimulated myeloma cells – cell-based, calcein-AM fluorescence, 48 h, PK04 Diversity Set, profiling panel (AID 1166); settings: RPMI8226 myeloma viability, higher = more signal;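 note: cells grown under basal conditions without added stimulus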
[6] = JC-1 mitochondrial signal, unstimulated HepG2 cells – cell-based, JC-1 fluorescence, 24 h, 100 nL compound, profiling panel (AID 1167); settings: HepG2 mitochondrial potential, higher = more signal
[7] = JC-1 mitochondrial signal, unstimulated adipocytes – cell-based, JC-1 fluorescence, 3T3-L1 adipocytes, 24 h, 100 nL compound, profiling panel (AID 1168); settings: JC-1 mitochondrial fluorescence, higher = more signal, called active from +8 up or from −8 down
[8] = JC-1 mitochondrial signal, unstimulated myeloma cells – cell-based, JC-1 fluorescence, RPMI8226, 24 h, 100 nL compound, profiling panel (AID 1169); settings: JC-1 mitochondrial potential fluorescence, higher = more signal
[9] = JC-1 mitochondrial signal, unstimulated MM1S myeloma – cell-based, JC-1 fluorescence, 24 h, 100 nL compound, profiling panel (AID 1170); settings: MM1S mitochondrial potential, higher = more signal
[10] = resazurin metabolic signal in A549 cells – cell-based, resazurin fluorescence, 24 h, PK04 Diversity Set, profiling panel (AID 1171); settings: A549 viability, higher = more signal, called active from +8 up or from −8 down
Note: test concentration not given here.

Row | Structure (SMILES) | z-score [1] | z-score [2] | z-score [3] | z-score [4] | z-score [5] | z-score [6] | z-score [7] | z-score [8] | z-score [9] | z-score [10]
1 | CC(C)(C)N1C(=O)[C@H]2[C@H]3[C@H](O)[C@H](O)CC(=NOC[C@@H](O)COCc4ccco4)[C@@H]3CC[C@H]2C1=O | -0.535 | 0.935 | -0.274 | 0.268 | -1.63 | -1.12 | -0.243 (inactive) | 0.431 | 0.325 | -0.0978 (inactive)
2 | COC(=O)[C@H](C)NC(=O)CCC1CC(OC(=O)NCCc2ccc(F)cc2)CC2(CCCC(COC(=O)NCC3CCCCC3)O2)O1 (stereo not given in full) | -0.111 | 0.851 | -1.36 | -0.574 | -1.85 | -0.717 | 0.497 (inactive) | 0.785 | -0.771 | 0.541 (inactive)
3 | C[C@@H]1CC[C@H]2C(=O)OC(Cc3ccccc3)CN2[C@H]1c1ccc(Br)cc1 (stereo not given in full) | 1.47 | -1.25 | 0.556 | 0.637 | -0.66 | 1.34 | -1.43 (inactive) | 0.558 | -0.332 | 0.472 (inactive)
4 | CC(=O)OC[C@H]1O[C@H](CC=NOC[C@@H](O)COCc2ccco2)C=C[C@@H]1OC(C)=O | 1.04 | -0.0657 | 0.341 | -0.175 | -0.498 | 0.186 | 0.998 (inactive) | -0.198 | -1.01 | 0.0719 (inactive)
5 | CCOC(=O)[C@H](Cc1ccccc1)NC(=O)CCC1CC(OC(=O)NCc2ccc3c(c2)OCO3)CC2(CCCC(COC(=O)NCCc3ccc(Cl)cc3)O2)O1 (stereo not given in full) | 1.81 | 0.71 | 0.622 | -0.845 | -0.167 | 0.783 | 0.361 (inactive) | -0.162 | -1.27 | -0.455 (inactive)
6 | CCOC(=O)[C@H](CC(C)C)NC(=O)CCC1CC(OC(=O)NCc2ccc3c(c2)OCO3)CC2(CCCC(COC(=O)NCCC(C)C)O2)O1 (stereo not given in full) | 0.0634 | -0.0921 | -0.231 | 0.473 | 0.403 | 0.449 | 0.135 (inactive) | -0.938 | -0.155 | 0.704 (inactive)
7 | C[C@@H](c1ccccc1)N1C(=O)[C@H]2[C@H]3[C@H](O)[C@H](O)CC(=NOCc4ccccc4)[C@@H]3CC[C@H]2C1=O | 0.048 | -0.0375 | -0.628 | 0.67 | -2.15 | -0.265 | -0.985 (inactive) | -0.0343 | 0.645 | -0.273 (inactive)
8 | CC(=O)OC[C@H]1O[C@@H](ON=C(C)C)[C@H](OC(C)=O)[C@@H](OC(C)=O)[C@@H]1OC(C)=O | -0.132 | 0.0138 | -0.179 | -0.0646 | -0.43 | -0.0132 | -0.763 (inactive) | 0.93 | 0.35 | -0.0264 (inactive)
9 | O=C(NN=C1C[C@@H](O)[C@@H](O)[C@@H]2[C@@H]3C(=O)N(Cc4ccc5c(c4)OCO5)C(=O)[C@@H]3CC[C@@H]12)OCc1ccccc1 | -0.592 | 0.911 | -0.423 | 0.291 | -0.531 | 0.222 | 0.243 (inactive) | 0.967 | -1.65 | 0.729 (inactive)
10 | COC(=O)[C@H](C)NC(=O)CCC1CC(OC(=O)NCCc2ccc(F)cc2)CC2(CCCC(COC(=O)NCCOc3ccccc3)O2)O1 (stereo not given in full) | 0.401 | -0.506 | 0.696 | 0.546 | -0.475 | 1.17 | 0.00171 (inactive) | 0.606 | -0.0736 | 0.579 (inactive)
11 | CCOC(=O)CCN1C(=O)[C@H]2[C@H]3[C@H](O)[C@H](O)CC(=NOCC(C)C)[C@@H]3CC[C@H]2C1=O | -0.0819 | 0.472 | -0.194 | 0.268 | -0.706 | -1.05 | -0.717 (inactive) | 0.562 | 0.104 | -0.237 (inactive)
12 | CC(C)=CCCC(C)=CCON=C1[C@H]2CCn3c(=O)n(-c4ccccc4)c(=O)n3[C@H]2[C@H](O)[C@@H]2O[C@H]12 | -0.603 | -0.141 | -0.838 | -2.89 | -1.47 | -1.07 | -0.462 (inactive) | -0.247 | -1.81 | -1.33 (inactive)
13 | COc1ccc(-c2cnnc(CCCn3ccnc3-c3ccccc3)n2)cc1 | -0.98 | 1.02 | -1.28 | -1.82 | -2.55 | -1.5 | -0.876 (inactive) | -0.87 | -0.543 | -3.49 (inactive)
14 | C#CCCCON=C1C[C@@H](O)[C@@H](O)[C@@H]2[C@@H]3C(=O)N(C[C@@H]4CCCO4)C(=O)[C@@H]3CC[C@H]12 | -0.549 | -0.614 | -1.28 | 0.266 | 0.0556 | -0.241 | -0.792 (inactive) | 0.489 | -0.149 | 0.019 (inactive)
15 | COC(=O)CC=C1c2ccccc2[C@H](OC)[C@H]1C | 0.16 | -0.116 | -0.379 | -0.458 | -1.22 | -0.8 | -0.272 (inactive) | 0.539 | -0.707 | -0.397 (inactive)
16 | CCN1C(C)=C(C(=O)OC)[C@@H](c2ccccc2)N2C(=O)[C@](O)(C(=O)OC)CC(C(C)=O)=C12 | 0.836 | -0.697 | 0.634 | 0.339 | 0.791 | 0.93 | 0.935 (inactive) | 0.138 | 0.146 | -0.256 (inactive)
17 | CCOC(=O)[C@H](CC(C)C)NC(=O)CCC1CC(OC(=O)NCc2ccc3c(c2)OCO3)CC2(CCCC(COC(=O)NCCOc3ccccc3)O2)O1 (stereo not given in full) | -0.253 | -0.36 | -1.78 | -2.19 | -1.43 | -1.66 | 0.278 (inactive) | -0.879 | -0.0386 | 0.494 (inactive)
18 | CC(=O)OC[C@H]1O[C@H](C#CCCc2ccccc2)C=C[C@@H]1OC(C)=O | 0.233 | 0.292 | -0.207 | -3.49 | -2.48 | -0.972 | -0.282 (inactive) | -0.353 | -1.11 | -0.182 (inactive)
19 | O=C1C=C[C@@H](O)[C@@H]2[C@@H]3C(=O)N(c4cccc(Oc5ccccc5)c4)C(=O)[C@@H]3CC[C@@H]12 | -0.496 | 1.38 | 0.0765 | -1.03 | -2.47 | 0.111 | 0.717 (inactive) | -0.618 | -0.72 | -0.869 (inactive)
20 | CC(=O)OC[C@H]1O[C@@H](ON=C(C)CCC(=O)OC[C@H]2O[C@H](C#Cc3ccccc3)C=C[C@@H]2Oc2ccc(C)cc2)[C@H](OC(C)=O)[C@@H](OC(C)=O)[C@@H]1OC(C)=O | 0.16 | 0.57 | -0.325 | 0.0628 | -0.062 | 0.632 | -1.55 (inactive) | 0.393 | 0.69 | 0.221 (inactive)
21 | CC(CCN1CCCc2nc(C)c(C)cc21)=NO[C@H](C)c1cn([C@@H]2COC[C@H]2O)nn1 | 0.105 | -0.563 | 0.243 | -0.674 | -0.0215 | 0.219 | 0.707 (inactive) | 0.641 | -0.825 | -0.294 (inactive)
22 | C=CC[C@@H]1C=C[C@H](ON=C[C@@H](NS(=O)(=O)c2ccc(C)cc2)[C@H](C)C=CCC(=O)OC)[C@@H](CO)O1 | 0.309 | 0.359 | 0.405 | 0.465 | -0.915 | -0.836 | -0.959 (inactive) | 0.117 | -0.979 | -1.03 (inactive)
23 | C#CCCCON=C1[C@H]2CCn3c(=O)n(Cc4cc5c(cc4Cl)OCO5)c(=O)n3[C@H]2[C@H](O)[C@@H]2O[C@H]12 | 0.328 | -0.237 | 0.484 | -0.0822 | 0.644 | -0.663 | -1.1 (inactive) | -0.123 | 0.00911 | -0.188 (inactive)
24 | CCOC(=O)CCN1C(=O)[C@H]2[C@H]3[C@H](O)[C@H](O)CC(=NNC(=O)OCc4ccc(OC)cc4)[C@H]3CC[C@H]2C1=O | -0.185 | -0.385 | -0.0426 | -0.885 | -0.87 | -0.146 | -0.447 (inactive) | -0.207 | -0.387 | -0.495 (inactive)
25 | COc1ccc(OC[C@@H]2CC3[C@@H](c4ccc(Br)cc4)[C@H](C)CC[C@H]3C(=O)O2)cc1 (stereo not given in full) | 0.228 | 0.0081 | 0.139 | 0.332 | -0.204 | -0.96 | 0.533 (inactive) | 0.196 | 0.0404 | 0.582 (inactive)
26 | COc1ccc(COC(=O)NN=C2C[C@@H](O)[C@@H](O)[C@@H]3[C@@H]4C(=O)N(Cc5ccc6c(c5)OCO6)C(=O)[C@@H]4CC[C@H]23)cc1 | -0.0897 | -0.243 | 0.53 | 0.311 | -0.0157 | 0.301 | -0.339 (inactive) | 0.0307 | -0.825 | -0.0129 (inactive)
27 | C=CC[C@@H]1C=C[C@H](ON=C2C[C@@H](O)[C@@H](O)[C@@H]3[C@@H]4C(=O)N(CC)C(=O)[C@@H]4CC[C@@H]23)[C@@H](CO)O1 | -0.98 | 1 | 0.281 | -1.44 | -1.23 | -0.495 | 0.265 (inactive) | 0.216 | -0.354 | -0.28 (inactive)
